Data taken from PubChem BioAssay AID1159580 (chemical genetic matrix, 2015).
About 2,000 (36%) of roughly 5,500 compounds were called active. Inconclusive results (about 18%) are left out. Cut-off read from the data, not from the text of the source: active = normalized growth mostly below about 0.91 (no sharp cut-off); inconclusive = no clear call, values can overlap the other calls; inactive = mostly above about 0.92. This is one part of the list.

Assay: chemical genetic growth profiling, strain panel (AID 1159580);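 note: tested at 20 µM; growth read once vehicle control cultures reached saturation at 30 °C; 1 = growth at the plate median or of vehicle wells; lower values mean less growth of the strain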
Details: growth OD

Measured: normalized growth

C[C@]12CC(=O)C3C(CC[C@@H]4C[C@H](O)CC[C@]34C)C1CC[C@]2(O)C(=O)CO (stereo not given in full)
inactive: S. cerevisiae deletion strains, locus YAL013W, strain DEP1, stronger effect = lower value 0.997 | S. cerevisiae deletion strains, locus YBR021W, strain FUR4, stronger effect = lower value 0.976 | S. cerevisiae deletion strains, locus YBR229C, strain ROT2, stronger effect = lower value 0.99 | S. cerevisiae deletion strains, locus YCL029C, strain bik1, stronger effect = lower value 1.01 | S. cerevisiae deletion strains, locus YDL035C, strain GPR1, stronger effect = lower value 0.996 | S. cerevisiae deletion strains, locus YDL074C, strain BRE1, stronger effect = lower value 0.978 | S. cerevisiae deletion strains, locus YDL101C, strain DUN1, stronger effect = lower value 0.996 | S. cerevisiae deletion strains, locus YDL185W, strain tfp1, stronger effect = lower value 0.977 | S. cerevisiae deletion strains, locus YDL192W, strain arf1, stronger effect = lower value 1 | S. cerevisiae deletion strains, locus YDR101C, strain arx1, stronger effect = lower value 0.978 | S. cerevisiae deletion strains, locus YDR150W, strain NUM1, stronger effect = lower value 0.994 | S. cerevisiae deletion strains, locus YDR162C, strain NBP2, stronger effect = lower value 1.02 | S. cerevisiae deletion strains, locus YDR318W, strain mcm21, stronger effect = lower value 1.01 | S. cerevisiae deletion strains, locus YDR388W, stronger effect = lower value 0.995 | S. cerevisiae deletion strains, locus YDR502C, strain sam2, stronger effect = lower value 1.01 | S. cerevisiae deletion strains, locus YEL061C, strain CIN8, stronger effect = lower value 0.995 | S. cerevisiae deletion strains, locus YER110C, stronger effect = lower value 0.986 | S. cerevisiae deletion strains, locus YER155C, strain BEM2, stronger effect = lower value 0.986 | S. cerevisiae deletion strains, locus YER167W, strain BCK2, stronger effect = lower value 0.992 | S. cerevisiae deletion strains, locus YGL078C, strain dbp3, stronger effect = lower value 0.983 | S. cerevisiae deletion strains, locus YGL086W, strain mad1, stronger effect = lower value 0.97 | S. cerevisiae deletion strains, locus YGL248W, strain PDE1, stronger effect = lower value 1.01 | S. cerevisiae deletion strains, locus YGR135W, strain pre9, stronger effect = lower value 1.03 | S. cerevisiae deletion strains, locus YGR252W, strain gcn5, stronger effect = lower value 1.06 | S. cerevisiae deletion strains, locus YHR030C, strain SLT2, stronger effect = lower value 0.991 | S. cerevisiae deletion strains, locus YHR079C, strain IRE1 (second series), stronger effect = lower value 0.992 | S. cerevisiae deletion strains, locus YHR094C, strain hxt1, stronger effect = lower value 0.986 | S. cerevisiae deletion strains, locus YHR129C, strain ARP1, stronger effect = lower value 0.992 | S. cerevisiae deletion strains, locus YHR200W, strain rpn10, stronger effect = lower value 1.02 | S. cerevisiae deletion strains, locus YIL066C, strain RNR3, stronger effect = lower value 0.998 | S. cerevisiae deletion strains, locus YIL073C, strain SPO22, stronger effect = lower value 1.03 | S. cerevisiae deletion strains, locus YIL125W, strain kgd1, stronger effect = lower value 0.997 | S. cerevisiae deletion strains, locus YIR030C, strain dcg1, stronger effect = lower value 0.991 | S. cerevisiae deletion strains, locus YJL095W, strain BCK1, stronger effect = lower value 1.04 | S. cerevisiae deletion strains, locus YJL134W, strain LCB3, stronger effect = lower value 0.992 | S. cerevisiae deletion strains, locus YJL168C, strain set2, stronger effect = lower value 0.994 | S. cerevisiae deletion strains, locus YJL187C, strain SWE1 (second series), stronger effect = lower value 1 | S. cerevisiae deletion strains, locus YJR043C, strain POL32, stronger effect = lower value 1 | S. cerevisiae deletion strains, locus YJR075W, strain HOC1, stronger effect = lower value 0.997 | S. cerevisiae deletion strains, locus YKL009W, strain mrt4, stronger effect = lower value 1.1 | S. cerevisiae deletion strains, locus YKL068W, stronger effect = lower value 0.994 | S. cerevisiae deletion strains, locus YKL085W, strain MDH1 (second series), stronger effect = lower value 1 | S. cerevisiae deletion strains, locus YKL085W, strain MDH1, stronger effect = lower value 1 | S. cerevisiae deletion strains, locus YKR001C, strain vps1, stronger effect = lower value 0.987 | S. cerevisiae deletion strains, locus YLR039C, strain RIC1, stronger effect = lower value 0.977 | S. cerevisiae deletion strains, locus YLR058C, strain SHM2, stronger effect = lower value 1.01 | S. cerevisiae deletion strains, locus YLR102C, strain apc9, stronger effect = lower value 0.997 | S. cerevisiae deletion strains, locus YLR262C, strain YPT6, stronger effect = lower value 1 | S. cerevisiae deletion strains, locus YLR268W, strain sec22, stronger effect = lower value 0.96 | S. cerevisiae deletion strains, locus YLR330W, strain CHS5, stronger effect = lower value 0.994 | S. cerevisiae deletion strains, locus YLR342W, strain FKS1 (second series), stronger effect = lower value 0.982 | S. cerevisiae deletion strains, locus YLR371W, strain rom2, stronger effect = lower value 0.993 | S. cerevisiae deletion strains, locus YLR418C, strain cdc73, stronger effect = lower value 1.01 | S. cerevisiae deletion strains, locus YML016C, strain PPZ1, stronger effect = lower value 0.991 | S. cerevisiae deletion strains, locus YML032C, strain rad52, stronger effect = lower value 1.04 | S. cerevisiae deletion strains, locus YML124C, strain tub3, stronger effect = lower value 0.998 | S. cerevisiae deletion strains, locus YMR078C, strain ctf18, stronger effect = lower value 0.989 | S. cerevisiae deletion strains, locus YMR223W, strain ubp8, stronger effect = lower value 1.02 | S. cerevisiae deletion strains, locus YMR263W, strain SAP30, stronger effect = lower value 1 | S. cerevisiae deletion strains, locus YMR307W, strain GAS1, stronger effect = lower value 1.07 | S. cerevisiae deletion strains, locus YNL067W, strain RPL9B, stronger effect = lower value 1.01 | S. cerevisiae deletion strains, locus YNL128W, strain TEP1, stronger effect = lower value 0.981 | S. cerevisiae deletion strains, locus YNL153C, strain GIM3, stronger effect = lower value 1.01 | S. cerevisiae deletion strains, locus YNL233W, strain BNI4, stronger effect = lower value 1.01 | S. cerevisiae deletion strains, locus YNL250W, strain rad50, stronger effect = lower value 0.991 | S. cerevisiae deletion strains, locus YNL271C, strain bni1, stronger effect = lower value 0.989 | S. cerevisiae deletion strains, locus YNL298W, strain CLA4, stronger effect = lower value 0.989 | S. cerevisiae deletion strains, locus YNL307C, strain MCK1, stronger effect = lower value 0.983 | S. cerevisiae deletion strains, locus YNL322C, strain KRE1, stronger effect = lower value 0.998 | S. cerevisiae deletion strains, locus YNR052C, strain pop2, stronger effect = lower value 0.991 | S. cerevisiae deletion strains, locus YOL012C, strain htz1 0.641 | S. cerevisiae deletion strains, locus YOL147C, strain pex11, stronger effect = lower value 0.986 | S. cerevisiae deletion strains, locus YOR061W, strain CKA2, stronger effect = lower value 0.995 | S. cerevisiae deletion strains, locus YOR069W, strain VPS5, stronger effect = lower value 0.988 | S. cerevisiae deletion strains, locus YOR136W, strain idh2, stronger effect = lower value 0.973 | S. cerevisiae deletion strains, locus YOR144C, strain elg1, stronger effect = lower value 0.993 | S. cerevisiae deletion strains, locus YOR184W, strain ser1, stronger effect = lower value 1.01 | S. cerevisiae deletion strains, locus YOR316C, strain cot1, stronger effect = lower value 0.993 | S. cerevisiae deletion strains, locus YPL055C, strain LGE1, stronger effect = lower value 1 | S. cerevisiae deletion strains, locus YPR119W, strain clb2, stronger effect = lower value 0.997 | S. cerevisiae deletion strains, locus YPR141C, strain kar3, stronger effect = lower value 0.992 | S. cerevisiae deletion strains, locus YPR163C, strain tif3, stronger effect = lower value 0.996 | S. cerevisiae deletion strains, locus YPR167C, strain met16, stronger effect = lower value 0.981 | S. cerevisiae deletion strains, strain wtn01, stronger effect = lower value 0.943 | S. cerevisiae strains, strain wild type, stronger effect = lower value 1
